Screening data deposited in PubChem by The Scripps Research Institute Molecular Screening Center.
Shown are actives, neighbours in structure and some others; about 1.3% of the full set was active somewhere.
LYPLA1 counter – counter-screen for PME1 inhibitors: inhibitors of human LYPLA1; O75608; recombinant LYPLA1, FP-Rh probe fluorescence polarization; inhibition, % at 5.9 µM; actives 0.16% (n = 320,000);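 active = inhibition above the mean of all tested compounds plus 3 SD, set per campaign, cut at about 14% in these data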;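 note: inhibitors block serine hydrolase probe labeling of LYPLA1 so polarization falls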
Target sequence (O75608 whole entry, looked up): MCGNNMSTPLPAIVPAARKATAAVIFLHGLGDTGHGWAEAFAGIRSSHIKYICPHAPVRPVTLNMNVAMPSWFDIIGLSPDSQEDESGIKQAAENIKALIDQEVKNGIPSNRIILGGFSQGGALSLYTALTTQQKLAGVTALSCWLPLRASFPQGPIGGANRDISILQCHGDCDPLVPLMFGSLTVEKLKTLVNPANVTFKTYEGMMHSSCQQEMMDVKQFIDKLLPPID
PREPL inh – human PREPL enzyme inhibition | actives 0.68% (n = 320,000) | inhibition, % at 5.96 µM | Q4J6C6 | recombinant PREPL, fluorescence polarization activity-based probe; in the data active = inhibition above about 43%
LYPLA2 counter – LYPLA2 (human) inhibition in PME1 counter-screen; actives 0.38% (n = 320,000); AID 2177; O95372; recombinant LYPLA2, FP-Rh probe fluorescence polarization; inhibition, % at 5.9 µM;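 active = inhibition above the screen-wide mean plus 3 SD, limit set per campaign, cut at about 26% in these data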
PME-1 primary – blocks human protein phosphatase methylesterase 1; Q9Y570; recombinant PME-1, FP-Rh probe fluorescence polarization; inhibition, % at 5.9 µM; actives 0.53% (n = 320,000);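 active = inhibition above the campaign mean of all compounds plus 3 SD, cut at about 26% in these data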;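 note: competitive labeling of PME-1 active site by serine hydrolase directed probe; inhibitors block probe labeling so polarization falls and inhibition rises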
Target sequence (Q9Y570 whole entry, looked up): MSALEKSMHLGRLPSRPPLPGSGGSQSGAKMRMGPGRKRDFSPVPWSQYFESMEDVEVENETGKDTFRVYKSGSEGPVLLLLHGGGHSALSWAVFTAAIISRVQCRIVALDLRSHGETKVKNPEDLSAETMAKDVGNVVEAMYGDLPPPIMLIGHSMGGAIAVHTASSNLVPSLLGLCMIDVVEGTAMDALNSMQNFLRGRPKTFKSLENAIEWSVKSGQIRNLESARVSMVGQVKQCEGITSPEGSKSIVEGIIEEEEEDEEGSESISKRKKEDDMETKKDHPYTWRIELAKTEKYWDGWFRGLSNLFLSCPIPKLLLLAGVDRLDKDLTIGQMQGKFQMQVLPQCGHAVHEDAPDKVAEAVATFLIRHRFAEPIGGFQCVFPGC
Fam108B inh – Fam108B inhibition, counter-screen for RBBP9 inhibitors. recombinant Fam108B, FP-Rh probe fluorescence polarization. inhibition, % at 9.51 µM. actives 0.33% (n = 300,000). AID 1947;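 active = inhibition above the screen mean inhibition plus 3 SD, computed separately per campaign, cut at about 18% in these data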;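 note: inhibitors lower polarization as less probe binds the enzyme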
Fam108b confirm – confirmation of mouse Fam108b serine hydrolase inhibitors; inhibition, % at 9.51 µM; AID 1978; actives 44% (n = 930); recombinant Fam108b, FP-Rh probe fluorescence polarization; shares compounds with Fam108B inh;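 active = inhibition above a limit from the primary screen, the mean over all compounds plus 3 SD, cut at about 19% in these data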;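 note: inhibitors free the probe so polarization falls as inhibition rises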
Fam108b ABPP HTS – inhibits mouse Fam108b in gel-based ABPP | shares compounds with Fam108B inh | recombinant Fam108b, fluorophosphonate probe | inhibition, % at 20 µM | actives 44% (n = 260) | AID 588649; in the data active = inhibition above about 40%
LYPLA2 conf – counter-screen for PME1 inhibitors: confirmation of human LYPLA2 inhibitors; shares compounds with LYPLA2 counter; recombinant LYPLA2, FP-Rh probe fluorescence polarization; inhibition, % at 5.9 µM; actives 72% (n = 1,100); AID 2232;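 active = mean inhibition across replicates above the hit cutoff set in the primary screen, cut at about 26% in these data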;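 note: blocked labeling of the enzyme by serine hydrolase FP-Rh probe lowers polarization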
Each line names hits and unclear results; the compound was inactive in the other large screens (follow-up assays come after a bar, where shown); ! = a repeat was not active.

CCCCn1c(NS(=O)(=O)c2ccccc2)c(C(=O)OCC)c2nc3ccccc3nc21	none
CCCCn1c(NC(=O)c2ccc(Br)o2)c(C(=O)OCC)c2nc3ccccc3nc21	LYPLA1 counter 81, LYPLA2 counter 89, PME-1 primary 34, Fam108B inh 59
CC(N)C(=O)OC(C)(C)Cc1ccc(Cl)cc1 (stereo not given)	none
CCN(CC)C(=O)c1ccc2c(c1)C1C(Cl)C(Sc3ccccc3[N+](=O)[O-])CC1C(C(=O)O)N2 (stereo not given)	Fam108B inh 47 | Fam108b confirm inactive
C/C=C1/C[N+]2(C)CCC34C(=C(C=O)[C@H]1C[C@@H]32)Nc1ccccc14 (stereo not given in full)	none
CC1(C)CC[C@]2(C)CC[C@]3(C)C4C[C@@H]5OO[C@@]6(O5)C(CCCC6(C)C)[C@]4(C)CC[C@@]3(C)C2C1 (stereo not given in full)	none
O=c1c2ccccc2nc(/C=C/c2ccc(O)c(O)c2)n1-c1ccccc1	PME-1 primary 27
C[C@]12CCC(=O)C[C@H]1CC[C@@H]1[C@@H]2CC[C@]2(C)C(=O)CC[C@@H]12	none (no result: LYPLA1 counter, LYPLA2 counter, PME-1 primary, Fam108B inh)
COC(=O)C1=C(c2ccccc2)C[C@@H]2CC[C@H]1N2C(=O)NC1CCCCC1	none
CCC(=O)c1cn(Cc2ccccc2C#N)c2ccccc12	PME-1 primary 35
Cc1ccc(C(O)P(=O)(Oc2ccccc2)Oc2ccccc2)cc1 (stereo not given)	PME-1 primary 38
O=c1[nH]c(=S)[nH]c(O)c1N=Nc1cc(S(=O)(=O)Nc2ccc(Cl)cc2)ccc1Cl	PME-1 primary 41 (no result: Fam108B inh)
COC(=O)C1=C(c2ccc(C(C)=O)cc2)C[C@@H]2CC[C@H]1N2C(=O)NC(C)C	none (no result: Fam108B inh)
Cc1nc2ccccc2c(=O)n1/N=C/c1cc(Br)cc(Br)c1O	none
COc1cc(/C=C/c2nc3ccccc3c(=O)n2-c2ccccc2O)ccc1O	none
CCC(=NCc1ccc2c(c1)OCO2)c1c(O)n(C2CCCCC2)c(=O)[nH]c1=O	PREPL inh 45
N/C(=N\N=C/c1ccc(-c2ccc(O)c(C(=O)O)c2)o1)N[N+](=O)[O-]	Fam108B inh 19 | Fam108b confirm 24
NP(=O)(OCCCc1ccccc1)Oc1ccccc1Cl (stereo not given)	PME-1 primary 59
COc1ccc(OC)c(N2C(=O)NC(=O)/C(=C\c3ccc([N+](=O)[O-])s3)C2=O)c1	Fam108B inh 44 | Fam108b confirm inactive
CN(C)[C@@H]1C(=O)C(C(N)=O)=C(O)[C@@]2(O)C(=O)C3=C(O)c4c(O)cccc4[C@@](C)(O)C3[C@H](O)C12 (stereo not given in full)	Fam108B inh 32! | Fam108b confirm 34
O=c1c2ccccc2nc(/C=C/c2ccccc2)n1-c1ccc(O)cc1	none
O=P(Oc1ccccc1)(Oc1ccccc1)C(Nc1ccccc1)c1ccccc1 (stereo not given)	none
CC(C)CCOP(N)(=O)Oc1ccccc1Cl (stereo not given)	PME-1 primary 30
CN(C)C1(c2nnnn2CCOC(=O)Nc2ccc(Cl)cc2)CCCCC1	PME-1 primary 37
CC1=C2[C@@H]3OC(=O)[C@H](C)C3CC[C@@]2(C)C=CC1=O (stereo not given in full)	none
O=C1NC(=O)N(c2ccccc2)C(=O)/C1=C\c1ccc([N+](=O)[O-])s1	Fam108B inh 19 | Fam108b confirm inactive
CN(C)[C@@H]1C(=O)C(C(N)=O)=C(O)[C@@]2(O)C(=O)C3=C(O)c4c(O)cccc4[C@@](C)(O)[C@H]3C[C@@H]12	Fam108B inh 52 | Fam108b confirm 55
O=C1NC(=O)N(Cc2ccco2)C(=O)/C1=C/c1cccn1CCOc1ccccc1Cl	PME-1 primary 51
O=P(Oc1ccccc1)(Oc1ccccc1)C(O)c1ccccc1 (stereo not given)	PME-1 primary 46
Cc1ccc2c(c1Cl)NC(C(=O)O)C1CC(Sc3ccccc3[N+](=O)[O-])C(Cl)C21 (stereo not given)	Fam108B inh 27 | Fam108b confirm inactive
COC(=O)C1=C(c2c(C)noc2C)C[C@@H]2CC[C@H]1N2C(=O)NCCOc1ccc(OC)cc1	none (no result: Fam108B inh)
O=C1CN=C(c2ccccc2)c2cc(Br)ccc2N1Cc1cc(=O)n2ccccc2n1	PREPL inh 50
COc1cc(/C=C/c2nc3ccccc3c(=O)n2-c2cccc(O)c2)ccc1O	PME-1 primary 36
Cc1ccccc1N1C(=O)/C(=C/c2ccco2)C(=O)NC1=S	PREPL inh 46, LYPLA2 counter 47, Fam108B inh 77 | Fam108b confirm 68 | Fam108b ABPP HTS 70 | LYPLA2 conf 32
O=C1NC(=O)C(=Cc2cc3c(cc2[N+](=O)[O-])OCO3)C(=O)N1	none
CC(C)CCOP(N)(=O)Oc1ccccc1 (stereo not given)	none
Cc1cccc(N2C(=O)NC(=O)/C(=C/c3cc4c(cc3[N+](=O)[O-])OCO4)C2=O)c1	PME-1 primary 45
c1ccc2nc(N3CCNCC3)ccc2c1	none
COC(=O)C1=C(c2ccc(OC)c(OC)c2)C[C@@H]2CC[C@H]1N2C(=O)NCCCOC(C)C	none (no result: Fam108B inh)
N#Cc1ccccc1Cn1cc(C(=O)C2CC2)c2ccccc21	PME-1 primary 63
CN[C@H]1C[C@H]2O[C@@](C)([C@H]1OC)n1c3ccccc3c3c4c(c5c6ccccc6n2c5c31)C(=O)NC4	PREPL inh 76, PME-1 primary 52, Fam108B inh 48
Clc1cc(Cl)c(-c2cc(Cl)c(Cl)cc2Cl)cc1Cl	none (no result: Fam108B inh)
O=C(COc1ccc2ccc(=O)oc2c1)N1CCC(C(=O)O)(c2ccccc2)CC1	none
O=C1NC(=O)N(Cc2ccccc2)C(=O)/C1=C\c1ccco1	none
CN(C)C1C(=O)C(C(N)=O)=C(O)C2(O)C(=O)C3=C(O)c4c(O)cccc4C(C)(O)C3CC12 (stereo not given)	none
CC(=O)OC1C=CC2[C@H]3Cc4ccc(O)c5c4[C@@]2(CCN3C)C1O5 (stereo not given in full)	none (no result: LYPLA1 counter, LYPLA2 counter, PME-1 primary, Fam108B inh)
C[C@]12CCC3C(CC[C@H]4C[C@H](O)CC[C@]34C)C1CCC2=O (stereo not given in full)	none (no result: LYPLA1 counter, LYPLA2 counter, PME-1 primary, Fam108B inh)
NCc1cc(=O)[nH]o1	none
